What all share (design): scale not given: direction of the effect not stated beside the values
Assay [1] deals with Protein translocase subunit SecA (Escherichia coli (strain K12)) (UniProt P10408). Description: Assay to Identify E. coli SecA ATPase Inhibitors. Format: functional. The settings on record: 30 µM.
The target in assay [2] is T1, Ubiquitin-activating enzyme e1, putative (Leishmania donovani (strain BPK282A1)) (UniProt E9BSI1).
T1 sequence (whole entry): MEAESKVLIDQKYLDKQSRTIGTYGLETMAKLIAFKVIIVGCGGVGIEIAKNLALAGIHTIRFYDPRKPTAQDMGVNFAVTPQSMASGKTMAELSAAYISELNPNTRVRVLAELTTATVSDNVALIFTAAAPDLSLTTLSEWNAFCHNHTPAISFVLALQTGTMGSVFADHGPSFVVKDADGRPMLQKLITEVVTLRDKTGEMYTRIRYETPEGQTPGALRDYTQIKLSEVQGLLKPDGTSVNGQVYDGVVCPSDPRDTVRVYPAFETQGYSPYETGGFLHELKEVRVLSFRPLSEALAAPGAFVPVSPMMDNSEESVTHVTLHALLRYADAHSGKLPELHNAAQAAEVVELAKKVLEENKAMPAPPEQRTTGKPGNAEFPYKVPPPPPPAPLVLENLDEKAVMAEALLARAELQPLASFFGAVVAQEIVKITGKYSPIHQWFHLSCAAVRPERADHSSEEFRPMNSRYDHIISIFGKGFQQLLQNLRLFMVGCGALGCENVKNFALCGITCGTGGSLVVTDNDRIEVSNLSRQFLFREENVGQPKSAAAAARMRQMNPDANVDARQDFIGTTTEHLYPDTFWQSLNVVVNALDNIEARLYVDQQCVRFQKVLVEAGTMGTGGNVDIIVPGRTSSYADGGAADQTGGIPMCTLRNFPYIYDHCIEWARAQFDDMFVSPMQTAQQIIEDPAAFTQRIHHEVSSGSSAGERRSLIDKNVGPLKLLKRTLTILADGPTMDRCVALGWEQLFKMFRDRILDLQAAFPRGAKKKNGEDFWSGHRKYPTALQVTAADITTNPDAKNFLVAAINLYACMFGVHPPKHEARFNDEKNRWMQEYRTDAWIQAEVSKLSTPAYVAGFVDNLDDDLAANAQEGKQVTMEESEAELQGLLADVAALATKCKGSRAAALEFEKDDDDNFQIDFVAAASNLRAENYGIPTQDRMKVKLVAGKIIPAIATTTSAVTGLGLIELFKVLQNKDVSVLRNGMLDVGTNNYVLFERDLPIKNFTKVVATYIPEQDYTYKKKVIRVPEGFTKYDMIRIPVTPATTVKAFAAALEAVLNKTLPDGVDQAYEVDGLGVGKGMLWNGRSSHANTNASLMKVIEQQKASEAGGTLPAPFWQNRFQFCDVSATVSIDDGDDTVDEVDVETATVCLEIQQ
Put plainly: Leishmania donovani Ubiquitin Activating Enzyme (LdE1). As to conditions: 30 µM. The assay is classed as functional.

Assay [3] has as its target AMP-activated protein kinase, AMPK (Homo sapiens) (UniProt P54646+O43741+P54619+Q9UGJ0+Q9Y478+Q13131+Q9UGI9). Description: AMP-dependent Kinase enzyme assay. An in vitro enzyme assay that detects ADP turnover that is directly proportional to AMPK activity. This uses naive AMPK that is activated during the assay with MK-8722. The assay is classed as functional. The settings on record: 30 µM.

The target of assay [4] is Sialic acid-binding Ig-like lectin 9 (Homo sapiens) (UniProt Q9Y336). Description: Hs-Siglec9 ALPHAscreen SOP 20170721. As to conditions: 10 µM. For orientation: Alpha assays give light when donor and acceptor beads are brought close together.
The subject of another assay is Trypanosoma cruzi. Description: Trypanosoma cruzi phosphomannomutase and mannose-1-phosphate guanylyltransferase assay. Format: functional. The settings on record: 10 µM.
Assay [5] concerns the target T2, Arginase-2, mitochondrial (Homo sapiens) (UniProt P78540).
T2 sequence (whole entry): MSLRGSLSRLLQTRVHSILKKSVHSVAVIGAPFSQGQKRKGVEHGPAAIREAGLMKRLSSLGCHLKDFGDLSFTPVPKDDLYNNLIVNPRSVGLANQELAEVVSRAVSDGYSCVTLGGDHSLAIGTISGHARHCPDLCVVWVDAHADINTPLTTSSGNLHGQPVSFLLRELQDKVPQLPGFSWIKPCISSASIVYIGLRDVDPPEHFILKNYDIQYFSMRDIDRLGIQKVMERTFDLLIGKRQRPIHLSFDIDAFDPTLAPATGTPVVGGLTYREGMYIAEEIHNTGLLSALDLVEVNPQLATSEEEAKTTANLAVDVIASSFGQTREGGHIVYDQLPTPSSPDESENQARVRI
Put plainly: in vitro enzyme assay to detect the production of urea directly proportional to the activity of Arginase II. Note: in the data most compounds retested in dose-response had high values. The assay is classed as functional. The settings on record: 33.3 µM.

The target in assay [6] is T3, Proteasome subunit beta (Trypanosoma cruzi) (UniProt O96673).
T3 sequence (whole entry): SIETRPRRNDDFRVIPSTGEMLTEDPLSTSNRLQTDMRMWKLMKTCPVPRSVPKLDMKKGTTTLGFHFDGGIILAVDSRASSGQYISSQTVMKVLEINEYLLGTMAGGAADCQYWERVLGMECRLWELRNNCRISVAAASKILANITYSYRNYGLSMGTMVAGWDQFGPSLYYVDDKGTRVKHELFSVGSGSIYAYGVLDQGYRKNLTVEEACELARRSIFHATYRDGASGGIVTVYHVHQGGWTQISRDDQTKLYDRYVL
Put plainly: Trypanosoma cruzi proteasome chymotrypsin-like activity (TcProtChymo) assay. Note: in the data most compounds retested in dose-response had high values. The assay is classed as functional. The settings on record: 9.37 µM.

A further assay is filed under the species Homo sapiens. Put plainly: To identify inhibition of the IFN signalling (Jak-Stat) pathway via expression of an eGFP reporter gene under the control of an IFN-stimulated response element (ISRE) containing MxA promoter. The assay is classed as functional. As to conditions: 30 µM. For orientation: A reporter such as luciferase makes a cellular process visible.

Assay [7] addresses T4, Tyrosyl-tRNA synthetase, putative (Trypanosoma cruzi (strain CL Brener)) (UniProt Q4DSP6).
T4 sequence (whole entry): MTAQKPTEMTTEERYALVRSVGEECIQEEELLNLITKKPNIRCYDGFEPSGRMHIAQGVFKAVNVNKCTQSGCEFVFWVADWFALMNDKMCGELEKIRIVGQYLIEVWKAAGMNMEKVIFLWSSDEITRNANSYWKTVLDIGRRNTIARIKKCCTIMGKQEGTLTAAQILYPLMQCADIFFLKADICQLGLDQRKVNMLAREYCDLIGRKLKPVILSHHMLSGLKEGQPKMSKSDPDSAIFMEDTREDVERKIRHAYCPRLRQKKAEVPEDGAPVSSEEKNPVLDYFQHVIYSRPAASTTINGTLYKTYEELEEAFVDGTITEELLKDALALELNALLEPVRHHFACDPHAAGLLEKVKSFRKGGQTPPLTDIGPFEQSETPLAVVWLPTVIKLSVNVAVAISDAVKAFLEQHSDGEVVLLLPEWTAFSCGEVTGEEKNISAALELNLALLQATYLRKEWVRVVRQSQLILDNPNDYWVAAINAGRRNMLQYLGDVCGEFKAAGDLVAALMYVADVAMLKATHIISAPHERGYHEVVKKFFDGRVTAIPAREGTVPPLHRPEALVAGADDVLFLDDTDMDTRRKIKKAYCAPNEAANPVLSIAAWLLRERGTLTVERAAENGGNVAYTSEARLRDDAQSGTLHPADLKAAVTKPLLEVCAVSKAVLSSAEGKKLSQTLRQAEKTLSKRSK
Put plainly: Trypanosoma cruzi tyrosyl tRNA synthetase (TcYRS) _High Tyrosine SOP. Note: in the data most compounds retested in dose-response had high values. The settings on record: 30 µM. The assay is classed as functional.

Assay [8] concerns the target T4, Tyrosyl-tRNA synthetase, putative (Trypanosoma cruzi (strain CL Brener)). Put plainly: Trypanosoma cruzi tyrosyl tRNA synthetase (TcYRS) SOP. Format: functional. The settings on record: 30 µM.
The target in assay [9] is Chromo domain-containing protein 1 (Saccharomyces cerevisiae (strain ATCC 204508 / S288c) (Baker's yeast)) (UniProt P32657). Put plainly: ScCHD-1 Enzyme Inhibition Assay. Note: in the data most compounds retested in dose-response had high values. As to conditions: 30 µM. Format: functional.

Molecules are shown by their SMILES. For some of these results: Entries with a potency or affinity are not part of this list.

Sialic acid-binding Ig-like lectin 9 (Homo sapiens), sequence (Q9Y336 whole entry): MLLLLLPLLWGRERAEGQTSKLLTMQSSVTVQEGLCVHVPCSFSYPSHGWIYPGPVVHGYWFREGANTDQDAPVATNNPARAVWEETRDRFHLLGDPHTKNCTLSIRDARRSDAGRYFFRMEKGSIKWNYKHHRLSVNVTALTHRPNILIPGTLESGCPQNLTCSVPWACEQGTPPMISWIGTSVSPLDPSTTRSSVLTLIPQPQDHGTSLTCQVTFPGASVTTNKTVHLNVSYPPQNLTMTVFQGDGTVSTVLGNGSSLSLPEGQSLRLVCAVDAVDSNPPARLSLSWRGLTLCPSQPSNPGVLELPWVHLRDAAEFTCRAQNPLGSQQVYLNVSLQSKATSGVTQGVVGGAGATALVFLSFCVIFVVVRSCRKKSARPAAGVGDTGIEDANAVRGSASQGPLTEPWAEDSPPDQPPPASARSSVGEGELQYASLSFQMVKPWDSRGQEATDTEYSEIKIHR
Chromo domain-containing protein 1 (Saccharomyces cerevisiae (strain ATCC 204508 / S288c) (Baker's yeast)), sequence (P32657 whole entry, the tested form may be a part): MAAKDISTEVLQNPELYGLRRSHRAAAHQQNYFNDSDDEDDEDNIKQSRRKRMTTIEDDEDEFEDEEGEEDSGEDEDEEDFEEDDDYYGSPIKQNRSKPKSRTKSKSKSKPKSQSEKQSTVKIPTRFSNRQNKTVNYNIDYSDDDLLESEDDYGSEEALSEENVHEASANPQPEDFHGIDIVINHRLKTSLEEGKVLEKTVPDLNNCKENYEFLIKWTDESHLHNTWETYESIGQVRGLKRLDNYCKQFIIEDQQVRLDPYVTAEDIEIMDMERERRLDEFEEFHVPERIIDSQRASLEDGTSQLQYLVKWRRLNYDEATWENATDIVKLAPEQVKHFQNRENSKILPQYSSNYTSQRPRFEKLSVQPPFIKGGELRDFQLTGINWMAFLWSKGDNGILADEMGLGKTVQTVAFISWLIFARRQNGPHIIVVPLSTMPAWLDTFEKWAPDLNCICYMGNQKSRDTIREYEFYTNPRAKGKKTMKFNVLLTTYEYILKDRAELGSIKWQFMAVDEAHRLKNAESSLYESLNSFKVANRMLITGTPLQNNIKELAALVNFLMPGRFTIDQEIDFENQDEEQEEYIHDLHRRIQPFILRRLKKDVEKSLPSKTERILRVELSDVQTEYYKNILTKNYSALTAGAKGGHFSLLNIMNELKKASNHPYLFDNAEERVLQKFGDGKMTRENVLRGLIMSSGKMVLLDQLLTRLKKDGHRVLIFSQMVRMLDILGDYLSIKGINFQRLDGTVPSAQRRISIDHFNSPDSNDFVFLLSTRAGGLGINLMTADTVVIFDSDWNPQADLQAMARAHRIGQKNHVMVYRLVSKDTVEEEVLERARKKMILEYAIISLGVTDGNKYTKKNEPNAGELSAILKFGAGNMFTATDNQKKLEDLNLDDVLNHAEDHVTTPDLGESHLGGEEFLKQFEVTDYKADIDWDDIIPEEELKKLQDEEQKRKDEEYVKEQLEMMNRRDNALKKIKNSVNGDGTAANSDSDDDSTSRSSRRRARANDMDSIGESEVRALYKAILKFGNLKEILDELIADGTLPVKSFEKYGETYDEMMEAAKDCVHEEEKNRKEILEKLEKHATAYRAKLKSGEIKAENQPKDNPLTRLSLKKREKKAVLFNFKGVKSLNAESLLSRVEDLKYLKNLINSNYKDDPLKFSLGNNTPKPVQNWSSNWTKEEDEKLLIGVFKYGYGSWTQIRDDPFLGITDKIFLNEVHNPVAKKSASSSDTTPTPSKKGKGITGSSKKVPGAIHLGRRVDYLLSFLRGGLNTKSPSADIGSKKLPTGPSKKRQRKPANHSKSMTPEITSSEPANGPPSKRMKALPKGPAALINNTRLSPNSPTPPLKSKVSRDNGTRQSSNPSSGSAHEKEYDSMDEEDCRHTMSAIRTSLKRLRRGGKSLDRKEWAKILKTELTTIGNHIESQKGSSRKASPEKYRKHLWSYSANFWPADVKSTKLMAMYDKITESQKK
Protein translocase subunit SecA (Escherichia coli (strain K12)), sequence (P10408 whole entry): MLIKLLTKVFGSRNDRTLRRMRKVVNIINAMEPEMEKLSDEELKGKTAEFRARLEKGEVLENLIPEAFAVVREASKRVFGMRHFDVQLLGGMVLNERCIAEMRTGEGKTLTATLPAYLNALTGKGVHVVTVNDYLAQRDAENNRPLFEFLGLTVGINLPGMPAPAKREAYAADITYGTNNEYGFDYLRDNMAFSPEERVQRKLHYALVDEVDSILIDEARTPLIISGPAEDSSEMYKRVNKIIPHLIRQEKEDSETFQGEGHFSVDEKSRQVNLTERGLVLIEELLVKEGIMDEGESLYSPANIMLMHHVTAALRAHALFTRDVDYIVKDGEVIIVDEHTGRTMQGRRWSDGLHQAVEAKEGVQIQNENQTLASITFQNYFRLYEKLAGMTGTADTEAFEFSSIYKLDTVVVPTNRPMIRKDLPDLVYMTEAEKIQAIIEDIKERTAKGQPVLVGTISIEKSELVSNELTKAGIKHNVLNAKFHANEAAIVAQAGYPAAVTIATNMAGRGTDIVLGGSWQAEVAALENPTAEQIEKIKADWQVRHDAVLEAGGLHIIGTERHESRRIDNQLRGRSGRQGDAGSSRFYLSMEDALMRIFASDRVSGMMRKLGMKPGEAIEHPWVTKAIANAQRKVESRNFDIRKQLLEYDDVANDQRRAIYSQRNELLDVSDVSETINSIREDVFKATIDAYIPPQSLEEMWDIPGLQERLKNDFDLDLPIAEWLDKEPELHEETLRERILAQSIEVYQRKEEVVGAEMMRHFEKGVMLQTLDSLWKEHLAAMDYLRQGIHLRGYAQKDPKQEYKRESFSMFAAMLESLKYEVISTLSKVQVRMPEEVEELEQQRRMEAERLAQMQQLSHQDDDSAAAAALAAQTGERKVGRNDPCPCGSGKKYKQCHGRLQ

`O=C(Nc1cnn(CCN2CCOCC2)c1)c1ccccc1O`: the Percent Effect was -4.19% in [1]; 26.3% in assay [2]; -17.4% in assay [3]; 2.22% in assay [4]; 3.57% in the assay on Trypanosoma cruzi; 4.6% in assay [5]. Besides, the Percent Effect was 16.9% in assay [6]; -2.35% in the assay listed under Homo sapiens; 6.37% in assay [7]; 19.5% in [8]; -12.5% in assay [9].

Take `CC1=Nc2c(c(=O)[nH]n2C(C)C)C(c2ccc(F)c(F)c2)S1` (stereo unspecified): the Percent Effect was -5.53% in [1]; -6.67% in assay [2]; 8.28% in [3]; 12.2% in assay [4]; -0.197% with Trypanosoma cruzi; 1.58% in [5]. Further, the Percent Effect amounted to 9.8% in assay [6]; 34% in the assay listed under Homo sapiens; 18% in [7]; 20.5% in assay [8]; 2.07% in assay [9].

With `O=S(=O)(c1ccccc1)N1CCC2(CCCN2CC2CCCC2)C1` (stereo unspecified), the Percent Effect in assay [1] was -2.93%; in assay [2], -21.6%; in assay [3] it was -3%; in assay [4], 2.91%; in the assay with Trypanosoma cruzi, -0.489%; in [5], 4.78%. Further, the Percent Effect is 13.3% in assay [6]; -13.9% in the assay listed under Homo sapiens; 6.49% in assay [7]; 5.13% in assay [8]; 11% in [9].

In the case of `COc1cccc([C@@H]2CN(C(=O)c3ccc(C)cc3O)C[C@H]2C(=O)O)c1`, the Percent Effect was -3.46% in assay [1]; 21.6% in assay [2]; -1.7% in assay [3]; 25.8% in assay [4]; 4.59% in the assay on Trypanosoma cruzi; 40.9% in assay [5]. For the same molecule, the Percent Effect is 15.9% in assay [6]; 1.8% in the assay listed under Homo sapiens; 3.23% in [7]; 18.5% in assay [8]; -5.84% in assay [9].

Regarding `O=C(CCCOCc1ccccc1)N1CCCC1c1ccccn1` (stereo unspecified), the Percent Effect in assay [1] was -2.89%; in [2], 0%; in assay [3], -0.0464%; in assay [4], -0.638%; in the assay with Trypanosoma cruzi it was 2.55%; in [5], 7.99%. For the same molecule, the Percent Effect is 5% in [6]; -30.4% in the assay listed under Homo sapiens; 0.493% in assay [7]; 3.8% in assay [8]; -2.69% in assay [9].

On to `CCn1cc(Br)c(C(=O)NCc2cccnc2)n1`, for which the Percent Effect in assay [1] was -2.44%; in [2], 7.79%; in [3] it was -1.81%; in [4] it was 5.82%; in the assay on Trypanosoma cruzi, 0.885%; in assay [5], -9.65%. For the same molecule, the Percent Effect in assay [6] is 19.3%; in the assay filed under Homo sapiens, 3.08%; in assay [7], 7.53%; in [8] it was 16.1%; in assay [9] it was -1.44%.

Turning to `Cc1nc(C)n(CC2CCCN2CC(=O)Nc2cc(C(C)C)no2)n1` (stereo unspecified), the Percent Effect is -3.86% in [1]; 18.4% in [2]; -3.35% in assay [3]; 10.4% in assay [4]; 1.03% in the assay on Trypanosoma cruzi; -0.36% in assay [5]. The Percent Effect in [6] was 8.21%; in the assay filed under Homo sapiens it was 22.5%; in assay [7], 4.43%; in assay [8], 16.1%; in assay [9], -3.86%.

For the molecule `Cc1ccc(=O)n(CC2(O)CCN(Cc3ccsc3)CC2)n1`, the Percent Effect in assay [1] was 1.03%; in assay [2], 1.35%; in assay [3] it was 9.78%; in [4], -1.02%; with Trypanosoma cruzi, -4.74%; in assay [5], 3.02%. For the same molecule, the Percent Effect in assay [6] is 12.9%; in the assay listed under Homo sapiens it was 2.32%; in assay [7], 7.53%; in assay [8], 9.09%; in assay [9] it was -6.08%.

In the case of `Cc1ccc(N2CCCc3sc(C(=O)NCc4cccnc4)nc32)nn1`, the Percent Effect in assay [1] was -3.86%; in assay [2] it was -8.22%; in assay [3], -0.787%; in assay [4] it was 3.77%; in the assay with Trypanosoma cruzi it was 7.54%; in assay [5] it was -7.19%. Also, the Percent Effect in assay [6] was 5.39%; in the assay listed under Homo sapiens, -8.08%; in [7], 1.04%; in [8], 6.17%; in [9] it was -2.84%.

For `Cc1cc(C2CCCN(CCCNS(C)(=O)=O)C2)n[nH]1` (stereo unspecified), the Percent Effect in assay [1] is -3.61%; in assay [2], 2.53%; in [3], -4.24%; in assay [4], 13.7%; in the assay on Trypanosoma cruzi, -0.283%; in assay [5], -2.66%. For the same molecule, the Percent Effect in assay [6] was -2.7%; in the assay listed under Homo sapiens, -2.96%; in assay [7] it was 5.42%; in assay [8], 3.8%; in assay [9], -0.769%.

On to `Cc1nn(C)c(N2CCOCC2)c1CNC(c1cccs1)C(C)C` (stereo unspecified), for which the Percent Effect in assay [1] was -2.38%; in assay [2], 21.1%; in [3], -9.37%; in assay [4], -0.827%; in the assay with Trypanosoma cruzi it was 1.59%; in assay [5], 1.8%. For the same molecule, the Percent Effect in assay [6] was 12.6%; in the assay filed under Homo sapiens it was -16.1%; in assay [7], 10.3%; in [8] it was 28.4%; in [9] it was -6.09%.

For the origin of these results see ChEMBL document CHEMBL3988442, “University of Dundee, Small-Polar-MMV Screening Library” (2021).
